IL1B secr inh: inflammasome signaling inhibition, IL-1 beta readout. 360,000 compounds, 4.7% hits. activity change, % at 57.5 µM. AID 743279. THP-1 LPS/ATP IL-1B secretion, AlphaLISA, 16 h; active compounds read low; in the data active = activity change below about -50%; inconclusive = mostly about -30% to -49%; also: % is scaled to controls: 0 for no effect and ±100 for the full control effect
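Secreted IL-1B measured by AlphaLISA bead assay after 16 h compound exposure of THP-1 cells; compounds (final up to 57.5 uM) added 1 h before LPS (250 ng/mL) and ATP (1.25 mM) stimulation; lower signal means less secretion.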
Chronic BCR inh: inhibitors of chronic active B-cell receptor signaling | ABC-DLBCL IkBa-CBG/CBR reporter, luminescence ratio, 4 h | Potency, µM (highest dose often 46.1 µM), for inactives: at the top dose activity change, negative = inhibition, most hits filed as inhibitors | 340,000 compounds, 0.05% hits; active = well fitted inhibition curve with a large enough effect in the signal ratio, with a control signal flat, not every such curve was filed as active; inconclusive = small, poorly fitted or top-dose-only effect, or effect the other way, or a change in a side signal; the % refers to the signal ratio;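 also: potency is read from the fitted curve at half-maximal effect; plate controls were basal doxycycline-induced cells for no effect and cells given 10 µM MG132 for full effect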
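TMD8 ABC-DLBCL cells carrying doxycycline-inducible green luciferase fused to IkappaBalpha plus unfused red luciferase were exposed to compounds (up to 46 uM) for 4 hrs at 37C. Activity came from the overlap-corrected green/red luminescence ratio.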
DT40 TDP1 CPT: DT40-hTDP1 cell growth loss with CPT; chicken DT40 Tdp1-/-;hTDP1 cells + 20 nM CPT, ATP luminescence, 48 h; Potency, µM (series often up to 46.2 µM), without a hit: at the highest dose activity change, negative = growth inhibition, usual class: inhibitors; 420,000 compounds, 12% hits; AID 686979; also: potency is read from the fitted curve at half-maximal effect; % is scaled to controls: 0 for no effect and ±100 for the full control effect; nearly all actives have a fitted effect of over 55% in size
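Cell growth measured by CellTiter-Glo luminescence after a minimum 48 h, 37 C compound exposure with 20 nM CPT in Tdp1-knockout DT40 cells stably expressing hTDP1, seeded 400/well; qHTS titration format.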
MCF10A rereplic: inducers of DNA re-replication in MCF 10A breast cells; MCF 10A DNA re-replication, Hoechst nuclear intensity, 48 h; Potency, µM (series often up to 46.1 µM), inactives show top-dose activity, positive = re-replication, most hits filed as activators; 350,000 compounds, 2.9% hits; AID 624296; also: potency is read from the fitted curve at half-maximal effect; % of control where 0% means no effect; nearly all actives have a fitted effect of over 50% in size
TDP1 cell noCPT: qHTS for Inhibitors of human tyrosyl-DNA phosphodiesterase 1 (TDP1): qHTS in cells in absence of CPT. DT40 Tdp1-/- hTDP1 cells, no CPT, ATP luminescence, 48 h. Potency, µM (highest dose often 46.2 µM), for the others: top-dose activity change, negative = growth inhibition, actives largely listed as inhibitors. 420,000 compounds, 15% hits; also: potency is read from the fitted curve at half-maximal effect; % is scaled to controls: 0 for no effect and ±100 for the full control effect; nearly all actives have a fitted effect of over 55% in size
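Chicken DT40 Tdp1-/- cells complemented with human TDP1, screened without camptothecin (DMSO vehicle only), 400 cells/well. Compounds pin-transferred, cells incubated at 37 °C for at least 48 hr. Growth read as ATP-dependent luminescence (CellTiter-Glo, 30 min at RT).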
SW480 rerep: induces DNA re-replication in SW480 colon adenocarcinoma cells | SW480 DNA re-replication, Hoechst DNA content imaging, 48 h | Potency, µM (highest dose often 46.1 µM), without a hit: top-dose re-replication activation, hits mostly activators | 340,000 compounds, 1.8% hits; also: potency is read from the fitted curve at half-maximal effect; % of control where 0% means no effect; nearly all actives have a fitted effect of over 55% in size
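First, 250 cells per well were seeded. Next, compound or vehicle (23 nL) was pinned in, plates sat 48 hr at 37 C. Finally Hoechst was added for 40 min before fluorescence scanning.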
Active calls of the source: *; ? = inconclusive; . = not tested or not shown; [ ] = another dose, or the depositor's remark. Rows were chosen to be rich in hits. Some 19% of all compounds tested hit in one or more screens of this group. Unless noted, calls follow the shape of the dose curve; as a rule, active = well fitted curve in the direction sought with a large enough effect; inconclusive = small, poorly fitted or top-dose-only effect, or another doubt; inactive = no such curve, though single readings can be large; an effect the other way counts as inactive or inconclusive.

SMILES	IL1B secr inh	Chronic BCR inh	DT40 TDP1 CPT	MCF10A rereplic	TDP1 cell noCPT	SW480 rerep
Cc1cccc(NC(=O)N2CCN(Cc3ccc4c(c3)OCO4)CC2)c1C	4	-3%	-4%	-6%	-12%	-93%
COc1ccc(C(=O)O)cc1S(=O)(=O)NC(C)C	-7	3%	8%	-1%	-2%	-11%
COc1ccccc1Nc1nc(N)nc(-c2cc3ccccc3o2)n1	-21	?	-28%	?	?	?
COc1ccc(-c2nc(S(=O)(=O)c3ccccc3)c(N3CCOCC3)o2)cc1	14	?	-9%	-4%	-19%	-15%
Cc1ccc(OCc2ccc(C(=O)NN)o2)c([N+](=O)[O-])c1	0	?	-3%	-3%	-1%	?
CCc1nc2ccc(C(=O)NCCCN3CCCC3=O)cn2c1N(CC)C(C)=O	31	.	2%	.	-8%	.
O=C(NCC(c1ccc2c(c1)OCO2)N1CCN(c2ccccc2)CC1)c1ccc(F)c(F)c1 (centres undefined)	.	.	5.2µM*	.	2.3µM*	.
CCc1cccc(C)c1NC(=O)CCCN1C(=O)CN(C)C1=O	-8	2%	-5%	-4%	12%	-2%
Cc1ccc(C(NC(=O)N2CCCCC2)=C(Cl)Cl)cc1F	-71*	?	13µM*	16µM*	-34%	6.5µM*
CN(CC(=O)NCc1ccc(F)cc1)S(=O)(=O)c1ccc2[nH]c3c(c2c1)CCCC3	.	.	21µM*	.	18µM*	.
O=C(NCCN1CCOCC1)c1ccc(Cl)c(S(=O)(=O)N2CCCCC2)c1	0	0%	-23%	-1%	-1%	-6%
CC(C)(C)CC(=O)Nc1nnc(C(F)(F)F)s1	18	17%	-8%	-1%	-23%	8%
CCN(CC)P(=O)(Nc1ccccc1Br)c1ccc(N(C)C)cc1NC(=O)c1ccco1 (centres undefined)	-7	6%	29µM*	10%	23µM*	22%
CC1=C(c2ccc(C(C)C)cc2)S(=O)(=O)NC1=NCc1ccc(OC(C)C)cc1	.	.	-14%	.	-14%	.
O=C1C=C(c2ccc(-c3ccccc3)cc2)C[C@@H](c2ccc(F)cc2)C1	-23	?	18µM*	11%	?	-8%
C[C@@H]1O[C@H](CCc2cccc(Cl)c2)CC2=C1C(=O)OC(C)(C)O2	7	.	1.6µM*	.	2.9µM*	.
O=C(CCCN1C(=O)/C(=C/c2ccccc2Cl)SC1=S)Nc1ccccn1	-81*	?	?	?	?	8%
Cc1cc(C)c2c(CN3CCN(C/C=C/c4ccccc4)CC3)cc(=O)oc2c1	?	?	29µM*	17%	?	5%
CCCCC(=O)NS(=O)(=O)c1ccc(N=NN(CC)CC)cc1	-9	0%	-17%	-14%	-6%	-14%
COC(=O)[C@H]1[C@H](c2ccccc2)[C@H](C(=O)OC)O[C@H]1c1ccccc1	15	.	0%	0%	-15%	-141%
Cc1ccc(C(=O)C(C)CN2CCCCC2)cc1 (centres undefined)	.	.	?	4%	?	12%
COc1cccc(N2CCN(C(=O)c3cccc(-n4c(C)nc5cccnc54)c3)CC2)c1	.	.	12µM*	.	16µM*	.
CC1(C)CN(c2cccc(Br)c2)C1=O	-4	6%	5%	-4%	-3%	2%
Cc1cccc(-c2noc(CN(C)C(=O)c3ccoc3C)n2)c1	-13	0%	-6%	-12%	?	-27%
CN(C)C(=O)c1cn(-c2ccccc2)nc1-c1cc2ccccc2o1	-18	?	-20%	?	-28%	10%
SMILES	IL1B secr inh	Chronic BCR inh	DT40 TDP1 CPT	MCF10A rereplic	TDP1 cell noCPT	SW480 rerep
Cc1cccc(C)c1NC(=O)C(CCc1ccccc1)n1c(=O)c(-c2ccccc2)nc2ccccc21 (centres undefined)	-4	.	3.3µM*	.	4.1µM*	.
CN(CCCn1ccc(NC(=O)OCc2ccccc2)nc1=O)Cc1ccco1	-14	.	1%	.	-5%	.
Cc1ccc(C)c(CNc2ccc(S(=O)(=O)N3CCCCC3)cc2)c1	-15	0%	15µM*	4%	21µM*	2%
CCc1nn2c(=O)cc(COC(=O)c3ccccc3NC(=O)COc3ccccc3C)nc2s1	.	.	4.1µM*	.	5.2µM*	.
CC(C)(C)C1CCc2c(sc3ncn(N)c(=N)c23)C1 (centres undefined)	-75*	?	16µM*	?	6.5µM*	?
COc1ccc(OCCN2CCC(C(=O)NC(c3ccc(F)cc3)c3ncccc3C)CC2)cc1 (centres undefined)	-1	.	?	.	16µM*	.
Cc1ccc(NS(=O)(=O)c2cc3c4c(c2)CC(=O)N4CCC3)cc1C	42	4%	13µM*	12%	-5%	-5%
O=C(NCc1ccccc1)c1onc(CSc2ccccn2)c1C(=O)NCc1ccccc1	-8	1%	?	0%	-27%	-13%
COC(=O)c1ccccc1COc1cccn2c(N(C)C(=O)CCC3CCCC3)c(C)nc12	-15	.	?	.	?	.
Cc1cnc(SCc2ccccn2)nc1C1CCCN(C(=O)c2ccc3c(c2)OCO3)C1 (centres undefined)	.	.	21µM*	.	?	.
Cc1cccc(-n2c(SCC(=O)Nc3ccccc3C)nc3c(oc4ccccc43)c2=O)c1	.	.	7.3µM*	.	5.2µM*	.
CCCCNC(=O)C(NC(=O)c1cccc2ccccc12)C(=O)c1ccccc1 (centres undefined)	29	.	?	.	?	.
COCCNc1nc2cc(-c3ccccc3)sc2c(=O)n1C	6	.	?	.	?	.
CCN(C[C@H]1N[C@@](CC)(C(=O)OC)[C@H]2C(=O)N(C)C(=O)[C@@H]12)C(=O)COC	20	-1%	1%	-4%	3%	-17%[9.22 µM]
Cc1ccc2sc(NC(=O)CSc3nc(C)cc(C)c3C#N)nc2c1	74	-5%	-21%	5%	?	2.8µM*
OCCNc1nnc(-c2ccccc2)c(-c2ccccc2)n1	15	.	?	14%	?	-21%
COc1ccc(Cl)cc1C(=O)N(Cc1nc(-c2cccc(C)c2)no1)C(C)C	6	?	6.5µM*	?	6.5µM*	?
CCOc1ccc(-c2cc(C(=O)NC3CCCCC3)[nH]n2)c(C)c1	-1	.	-28%	.	-22%	.
Cc1cc(C)n(CCCNC(=O)C(C)(C)Oc2ccc(Cl)cc2)n1	0	?	-18%	1%	?	-4%
